Structures are written as SMILES. The whole screen tested about 38,000 compounds, of which about 1,200 (3.2%) showed an effect of 50% or more. The median lay at about -58%. Many of the other results were omitted from the sample, so strong results are more common in it than they were.

This test relates to Plasmodium falciparum. Kind of test: Calibr Malaria Delayed Death Assay SOP. In kind it is functional, organism-based. Set-up: scale not given: in the data most compounds retested in dose-response had high values. To be noted: concentration 4.99e-06 (unit not given; other assays of the set use mol/L).
In the case of `Cn1cc(C(=O)CC2CCCN2C(=O)c2c[nH]c3ccccc23)cn1` (stereo not drawn), the “Percent Effect” value is listed as 4.786%. As for `CC(NC1(CNC(=O)OC(C)(C)C)CCOCC1)c1ccccc1` (stereo not drawn), the figure is -63.28%; as for `COc1c(CNC2CCc3ccccc32)c(C)nn1C` (stereo not drawn), 30.71%. Under `CCCOC1CCCN(c2ccnc(C(=O)NCc3ccco3)c2)C1` (stereo not drawn) stands 63.16%. As for `O=C(CC1CC1)N1CCO[C@H]2[C@H](OCCCn3cccn3)CC[C@@H]21.O=C(O)C(F)(F)F`, the figure is -14.73%. Regarding `NC(=O)C(CNC(=O)Cc1ccsc1)Cc1ccc(F)cc1` (stereo not drawn), the “Percent Effect” value is -150.5%.

`Cc1cc(C2CCCN(Cc3nnc(Cc4ccccc4)o3)C2)n[nH]1` (stereo not drawn): the “Percent Effect” value is -117.5%. Under `Cc1ccc2cccc(S(=O)(=O)N(C)C3CCCN(C)C3)c2n1` (stereo not drawn) stands 32.17%. Regarding `Cc1ccc2c(c1)N(C(=O)c1c[nH]c(C)cc1=O)CC(C)O2` (stereo not drawn), the “Percent Effect” value is on record as -44.94%. `O=C(C1CC1)N1CCC2(CC1)COCCN2Cc1ccc(F)cc1.O=C(O)C(F)(F)F`: the “Percent Effect” value is recorded as -44.57%. As to `COc1cc(F)ccc1C(C(=O)O)N(C)CCN1CCCC1` (stereo not drawn), the “Percent Effect” value stood at 71.25%. As for `NC(=O)C1CCN(C(=O)NC2CCN(CC3CCCC3)C2)CC1` (stereo not drawn), the figure is -59.5%; as for `CC(C)OCc1noc(C2CCOC2)n1` (stereo not drawn), -54.08%. Under `CCOC(C)C(=O)N1CCN(S(C)(=O)=O)CC1` (stereo not drawn) stands -95.85%; under `CC(C)Cc1noc(C2CCCN(C(=O)CCc3cnn(C)c3)C2)n1` (stereo not drawn), -27.67%; under `O=C(O)C(F)(F)F.O=C(O)C(F)(F)F.O=C1NC2(CCN(Cc3ccoc3)CC2)CC1c1ccncc1` (stereo not drawn), -15.5%.

`COCc1nc(CNC(=O)C(C)n2ccnc2C(C)C)no1` (stereo not drawn): the “Percent Effect” value is listed as -17.51%.

Regarding `CC(C)c1nccn1CC1CCCN1Cc1nc2ccccc2n1C` (stereo not drawn), the “Percent Effect” value is on record as 20.35%. Under `CCOC(=O)Cn1ccc(NC(=O)Cc2ccccc2F)n1` stands -129.4%; under `COCC(=O)N1CCc2ccccc2C12CCNCC2.Cl`, -57.82%; under `CN1CCCN(c2nccc(-c3c[nH]nc3-c3ccncc3)n2)CC1`, 65.32%. With `CN1CCN(c2ccccc2NC(=O)c2ccco2)CC1`, the “Percent Effect” value is listed as 31.7%. Under `CC(=O)c1cn(CCC(=O)Nc2c3c(nn2C)CSC3)c2ccccc12` stands 26.69%; under `CCN(CC)CCNC(=O)c1ccc(-n2ccc3ccccc32)s1`, 90.12%; under `CCS(=O)(=O)NCCNCc1ccc(Cl)c2cccnc12`, 60.34%. As for `CC(=O)NCC1CCCN(Cc2nc(Cc3ccccc3F)no2)C1` (stereo not drawn), the figure is -62.96%. Under `CCn1cc(-c2nn3c(C(C)C)nnc3s2)c(C)n1` stands -104%; under `O=C(NCC(c1cccs1)N1CCOCC1)c1ccc(F)cc1Cl` (stereo not drawn), -47.97%.

`O=C(Nc1nccs1)c1csc(NC2CCCC2)n1`: the “Percent Effect” value is on record as -183.6%.

Consider `COc1c(C)cnc(CSc2nnc(NC3CC3)s2)c1C`, for which the “Percent Effect” value is listed as -80.23%. In the case of `CCOCc1nc2c(c(NC(CC)c3cccnc3)n1)CCNCC2` (stereo not drawn), the “Percent Effect” value is -63.2%. Under `COc1ccc(CNC(C)c2cccc(Cl)c2)c(OC)c1OC` (stereo not drawn) stands 42.06%; under `COc1ccc(CNC(C)Cn2cccn2)c(OC)c1OC.Cl` (stereo not drawn), -41.68%. Turning to `Cc1nc(C(=O)N2CC[C@@]3(C[C@H](NS(C)(=O)=O)CCO3)C2)cs1`, the “Percent Effect” value is -13.09%. With `CCN(C(=O)CN1CCn2c(C)nnc2C1)C1=CCCCC1`, the “Percent Effect” value is listed as 8.289%. As for `O=C(O)C(F)(F)F.O=C(c1cocn1)N1C[C@H]2CCC[C@@]2(COc2ccccn2)C1`, the figure is 50.75%. In the case of `COc1ccc(C(C)NCc2c[nH]nc2C)cc1OC.Cl` (stereo not drawn), the “Percent Effect” value is -66.18%. Under `CN1CC(c2ccccc2)CC2(CCN(Cc3ncc[nH]3)CC2)C1` (stereo not drawn) stands 82.67%; under `CCOc1ccc(Cl)cc1CNCCCn1ccnc1`, 51.78%. Consider `COCCNC(=O)NCCc1cccc(OC)c1O`, for which the “Percent Effect” value is reported as -51.73%. As for `Cl.Cl.Fc1ccc2c(c1)C1(CCNCC1)CC2NC1CC1` (stereo not drawn), the figure is 82.19%; as for `COc1ccc(CN2C[C@@H](CN(C)C)[C@@H](CO)C2)cc1OC`, -68.69%; as for `O=S(=O)(NCC(O)c1cccs1)c1ccccc1Cl` (stereo not drawn), -35.17%.

In the case of `COCC1CC2(CCN(Cc3nccs3)CC2)CN1Cc1ccccn1.O=C(O)C(F)(F)F.O=C(O)C(F)(F)F.O=C(O)C(F)(F)F` (stereo not drawn), the “Percent Effect” value is on record as -3.583%.

For `COc1ccc(C(=O)C2CCCN(Cc3ccncc3)C2)c(OC)c1` (stereo not drawn), the “Percent Effect” value is given as -20.34%. For `COc1ccccc1CC(=O)N1CC[C@H](O)[C@]2(CCCO2)C1`, the “Percent Effect” value is given as -156.8%. For the compound `CN1CCN(Cc2cccc(C#N)c2)Cc2cccnc21.O=C(O)C(F)(F)F.O=C(O)C(F)(F)F`, the “Percent Effect” value is on record as -79.43%. As for `O=C(NC1CCCC1)C1Cc2nc(-c3ccsc3)sc2N1CC1CC1` (stereo not drawn), the figure is -48.35%.

On to `COCCS(=O)(=O)NC(C)c1ccccc1Cl` (stereo not drawn), for which the “Percent Effect” value was -65.19%. As for `CNc1cc(C)nc(N2C[C@H](C3CC3)[C@@H](N)C2)n1`, the figure is 87.7%; as for `CCN1CCCC(CNC(=O)CCc2ccc(OC)c(F)c2)C1` (stereo not drawn), -76.38%. In the case of `Cc1nnc(NC(=O)CN2CCCC(c3ccn[nH]3)C2)s1` (stereo not drawn), the “Percent Effect” value worked out at 85.62%. On to `CCCn1cc(S(=O)(=O)N[C@H]2CN(CC(N)=O)C[C@@H]2C2CC2)cn1`, for which the “Percent Effect” value turned out to be -97.89%.

As to `O=C1CCC(=O)N1CCn1nnc(-c2ccc(Br)cc2)n1`, the “Percent Effect” value is recorded as -91.28%.

For `CC(C)CN1C(=O)CC[C@]12CC[C@@H](NC(=O)NCc1cccnc1)CC2.O=C(O)C(F)(F)F`, the “Percent Effect” value is on record as -179.5%. Under `CCc1[nH]c2ccc(CNC(=O)c3cnc(N)nc3C)cc2c1C` stands -136.6%; under `CN1CCC(N(C)C[C@H]2CC[C@@H](Cc3cccc(O)c3)O2)CC1`, 56.23%. Under `COC1CCN(CCNC(=O)NC(C)c2ccc(F)c(F)c2)CC1` (stereo not drawn) stands 45.3%; under `O=C1CCCCN1CCC(=O)N1CCCCC1c1ccc(F)cc1` (stereo not drawn), -57.96%; under `CN(Cc1ccncn1)C(=O)C1(Oc2ccc(Cl)cc2)CCNCC1`, -76.49%. Turning to `CC(NCCCN1CCCC1=O)c1cc(Br)ccc1F` (stereo not drawn), the “Percent Effect” value is 40.27%.

`CC(NCc1ccccn1)c1cc2c(cc1Br)OCCO2` (stereo not drawn): the “Percent Effect” value is listed as 22.3%. On to `CN(C)[C@@H]1CCN(c2ncc(F)cn2)[C@H]1Cc1cccnc1.O=C(O)C(F)(F)F.O=C(O)C(F)(F)F`, for which the “Percent Effect” value is -22.18%.

Values taken from ChEMBL document CHEMBL3988442, “University of Dundee, Small-Polar-MMV Screening Library” (2021).
